Source: PubChem BioAssay (NCATS)
Records with an inconclusive call do not appear. Entries that show only a call come without a potency. Active and inactive are the calls of the source. The call rests on the fitted dose curve; in most records, active means well fitted inhibition curve with a large enough effect; inconclusive means small, poorly fitted or top-dose-only effect; inactive means flat fitted curve, though single readings scatter.

Test system: not listed separately
Test: Drug repurposing screens with cells derived from glioblastoma tumor samples (AID 1345199); further: nearly all actives have a fitted effect of over 40% in size
Settings: GBM patient neurospheres viability, ATP luminescence, 48 h; at 46.1 µM (top of the series); tumour line C
Method in brief: (§1)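 Four patient lines of CD133+ GBM neurospheres were screened at several concentrations; hits were retested in those lines plus three slower-growing GBM lines, using 48-hour treatment and ATP-based viability.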
Potency means the concentration at half of the fitted maximal effect.

| SMILES | activity, negative = cell killing |
| --- | --- |
| Nc1ccc(S(=O)(=O)Nc2nccs2)cc1 | -7.84% (inactive) |
| CC(C(O)c1ccc(O)cc1)N1CCC(Cc2ccccc2)CC1 (stereo not given) | -15.9% (inactive) |
| CN(C)CCOC(C)(c1ccccc1)c1ccccn1 (stereo not given) | -0.022% (inactive) |
| CC(O)COc1ccccc1 (stereo not given) | -0.412% (inactive) |
| Cc1cccc(C)c1NC(=O)CN(CC(=O)O)CC(=O)O | -3.39% (inactive) |
| CN(C)CCN(Cc1ccccc1)c1ccccn1 | -4.16% (inactive) |

Same assay, conditions: GBM patient neurospheres viability, ATP luminescence, 48 h; tumour line A

| SMILES | Potency |
| --- | --- |
| CC(CN(C)C)CN1c2ccccc2CCc2ccccc21 (stereo not given) | 6.31 µM (active) |
| CC(CN1c2ccccc2Sc2ccccc21)N(C)C (stereo not given) | 14.1 µM (active) |
| Cc1c(O)cccc1C(=O)N[C@@H](CSc1ccccc1)[C@H](O)CN1C[C@H]2CCCC[C@H]2C[C@H]1C(=O)NC(C)(C)C | 6.31 µM (active) |
| CNC(=O)Oc1ccc2c(c1)[C@]1(C)CCN(C)[C@@H]1N2C | 35.5 µM (active) |
| CCN(CC)C(C)CN1c2ccccc2Sc2ccccc21 (stereo not given) | 10 µM (active) |
| CC(C(O)c1ccc(O)cc1)N1CCC(Cc2ccccc2)CC1 (stereo not given) | 2.82 µM (active) |
| CN(C)CCOC(C)(c1ccccc1)c1ccccn1 (stereo not given) | 15.8 µM (active) |
| CN(C)CCN(Cc1ccccc1)c1ccccn1 | 5.62 µM (active) |
| COc1ccc2[nH]c(S(=O)Cc3ncc(C)c(OC)c3C)nc2n1 (stereo not given) | 11.2 µM (active) |

Same assay, conditions: GBM patient neurospheres viability, ATP luminescence, 48 h; tumour line B

| SMILES | Potency |
| --- | --- |
| CC(CN1c2ccccc2Sc2ccccc21)N(C)C (stereo not given) | 20 µM (active) |
| Cc1c(O)cccc1C(=O)N[C@@H](CSc1ccccc1)[C@H](O)CN1C[C@H]2CCCC[C@H]2C[C@H]1C(=O)NC(C)(C)C | 11.2 µM (active) |
| CC(C(O)c1ccc(O)cc1)N1CCC(Cc2ccccc2)CC1 (stereo not given) | 35.5 µM (active) |

Same assay, conditions: GBM patient neurospheres viability, ATP luminescence, 48 h; tumour line D

| SMILES | Potency |
| --- | --- |
| CC(CN1c2ccccc2Sc2ccccc21)N(C)C (stereo not given) | 22.4 µM (active) |
| Cc1c(O)cccc1C(=O)N[C@@H](CSc1ccccc1)[C@H](O)CN1C[C@H]2CCCC[C@H]2C[C@H]1C(=O)NC(C)(C)C | 20 µM (active) |
| CC(C(O)c1ccc(O)cc1)N1CCC(Cc2ccccc2)CC1 (stereo not given) | 12.6 µM (active) |

Test system: astro (control astrocytes)
Test: as above
Settings: viability, ATP luminescence, 48 h; series mostly up to 45.9 µM
Method in brief: as §1

| SMILES | Potency |
| --- | --- |
| COc1ccc(Cl)cc1C(=O)NCCc1ccc(S(=O)(=O)NC(=O)NC2CCCCC2)cc1 | inactive |
| COc1ccc2cc1Oc1cc3c(cc1OC)CC[N+](C)(C)[C@H]3Cc1ccc(cc1)Oc1c(OC)c(OC)cc3c1[C@@H](C2)[N+](C)(C)CC3 | inactive |
| CC[C@@]1(c2ccccc2)NC(=O)N(C)C1=O | inactive |
| O=C1O[C@H]([C@@H](O)CO)C(O)=C1O | inactive |
| Cc1cccc(Nc2cc(Cl)nc(SCC(=O)O)n2)c1C | inactive |
| Cc1cc2nc3c(=O)[nH]c(=O)nc-3n(C[C@H](O)[C@H](O)[C@H](O)CO)c2cc1C | inactive |
| C[C@@H]1CC[C@@]2(OC1)O[C@H]1C[C@H]3[C@@H]4CC[C@H]5C[C@@H](O)CC[C@]5(C)[C@H]4CC(=O)[C@]3(C)[C@H]1[C@@H]2C | inactive |
| O=c1cc[nH]c(=S)[nH]1 | inactive |
| COc1cc(C)c(Cc2cnc(N)nc2N)cc1OC | inactive |
| CCCOC(=O)c1ccccc1 | inactive |
| CC(CN(C)C)CN1c2ccccc2CCc2ccccc21 (stereo not given) | inactive |
| CN1[C@@H]2CC[C@H]1CC(OC(=O)C(O)c1ccccc1)C2 (stereo not given in full) | inactive |
| C[C@@H](O)[C@H](N)C(=O)O | inactive |
| NC(=O)N/N=C/c1ccc([N+](=O)[O-])o1 | inactive |
| CC(C)(O)c1ccccc1CC[C@@H](SCC1(CC(=O)O)CC1)c1cccc(/C=C/c2ccc3ccc(Cl)cc3n2)c1 | 20 µM (active) |
| CC(CN1c2ccccc2Sc2ccccc21)N(C)C (stereo not given) | 20 µM (active) |
| Cc1ncc(COP(=O)(O)O)c(C=O)c1O | inactive |
| O=C1NC(=O)[C@@]2(CCOc3ccc(F)cc32)N1 | inactive |
| Cc1c(O)cccc1C(=O)N[C@@H](CSc1ccccc1)[C@H](O)CN1C[C@H]2CCCC[C@H]2C[C@H]1C(=O)NC(C)(C)C | 35.5 µM (active) |
| CCN(CC)C(=O)Nc1ccc(OCC(O)CNC(C)(C)C)c(C(C)=O)c1 (stereo not given) | inactive |

| SMILES | Potency |
| --- | --- |
| O=C(O)COc1nn(Cc2ccccc2)c2ccccc12 | inactive |
| C[C@@H]1C[C@H]2[C@@H]3C[C@H](F)C4=CC(=O)C=C[C@]4(C)[C@@]3(F)[C@@H](O)C[C@]2(C)[C@@]1(O)C(=O)CO | inactive |
| Nc1ccc(S(=O)(=O)Nc2ccccc2)cc1 | inactive |
| C[C@H](NC(CCc1ccccc1)C(=O)O)C(=O)N1CCC[C@H]1C(=O)O (stereo not given in full) | inactive |
| O=C1NS(=O)(=O)c2ccccc21 | inactive |
| CCCCc1ncc(/C=C(\Cc2cccs2)C(=O)O)n1Cc1ccc(C(=O)O)cc1 | inactive |
| OCC(CO)N[C@H]1C[C@](O)(CO)[C@@H](O)[C@H](O)[C@H]1O | inactive |
| CNC(=O)Oc1ccc2c(c1)[C@]1(C)CCN(C)[C@@H]1N2C | inactive |
| NS(=O)(=O)c1cc2c(cc1Cl)NC(CSCc1ccccc1)=NS2(=O)=O | inactive |
| CCN(CC)C(C)CN1c2ccccc2Sc2ccccc21 (stereo not given) | inactive |
| O=C(O)CC(O)C(=O)O (stereo not given) | inactive |
| O=C(O)[C@@H]1CSCN1 | inactive |
| Nc1ccc(S(=O)(=O)Nc2nccs2)cc1 | inactive |
| CC(C(O)c1ccc(O)cc1)N1CCC(Cc2ccccc2)CC1 (stereo not given) | inactive |
| CN(C)CCOC(C)(c1ccccc1)c1ccccn1 (stereo not given) | inactive |
| CC(O)COc1ccccc1 (stereo not given) | inactive |
| Cc1cccc(C)c1NC(=O)CN(CC(=O)O)CC(=O)O | inactive |
| CN(C)CCN(Cc1ccccc1)c1ccccn1 | inactive |
| COc1ccc2[nH]c(S(=O)Cc3ncc(C)c(OC)c3C)nc2n1 (stereo not given) | inactive |
